Shown is part of a subset that was picked to be rich in hits.
ALOX12 inh: blocks human arachidonate 12S-lipoxygenase; P18054; purified 12hLO, xylenol orange hydroperoxide absorbance; Potency, µM (doses to about 108 µM), without a hit: top-dose activity change, negative = inhibition, most hits filed as inhibitors; 580,000 compounds, 1.1% hits; AID 1671190; also: potency is read from the fitted curve at half-maximal effect
Target sequence (P18054 whole entry, looked up): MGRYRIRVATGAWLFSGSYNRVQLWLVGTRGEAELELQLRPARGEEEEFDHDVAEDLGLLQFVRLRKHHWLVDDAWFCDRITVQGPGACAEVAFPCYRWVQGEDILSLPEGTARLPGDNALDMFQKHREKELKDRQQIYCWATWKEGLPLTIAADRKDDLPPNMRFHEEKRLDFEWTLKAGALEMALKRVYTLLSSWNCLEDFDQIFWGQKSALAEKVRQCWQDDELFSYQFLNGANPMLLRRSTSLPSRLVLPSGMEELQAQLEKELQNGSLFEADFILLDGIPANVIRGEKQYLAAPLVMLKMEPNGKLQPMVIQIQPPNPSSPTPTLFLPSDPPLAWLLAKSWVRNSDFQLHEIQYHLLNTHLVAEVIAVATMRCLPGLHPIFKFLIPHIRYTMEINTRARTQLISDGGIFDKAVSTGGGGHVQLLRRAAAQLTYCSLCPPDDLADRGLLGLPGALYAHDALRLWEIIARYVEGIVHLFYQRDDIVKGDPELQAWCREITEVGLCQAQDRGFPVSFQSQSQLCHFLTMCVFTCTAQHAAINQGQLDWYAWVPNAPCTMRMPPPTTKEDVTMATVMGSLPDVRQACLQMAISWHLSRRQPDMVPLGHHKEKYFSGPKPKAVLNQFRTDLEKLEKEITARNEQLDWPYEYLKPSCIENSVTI
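Purified human 12hLO at 150 nM in 25 mM Hepes, 0.01% Triton X-100, pH 7.0, preincubated 15 min at room temperature with compound. Reaction started with 40 uM arachidonic acid, 30 min at room temperature. Hydroperoxide measured by Fe-xylenol orange, 573/405 nm absorbance ratio.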
HT1080NT lethal: kills 2HG-producing HT-1080-NT fibrosarcoma cells | Potency, µM (highest dose often 46.1 µM), for inactives: at the top dose activity, negative = less viability, actives largely listed as cytotoxic | 360,000 compounds, 1.6% hits | HT-1080-NT fibrosarcoma viability, CellTiter-Glo ATP luminescence, 48 h | AID 686970;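 also: NT is the 2HG producing partner of a matched IDH1 knockdown line; potency is read from the fitted curve at half-maximal effect; 0% = DMSO-treated cells and -100% = media-only wells without cells; nearly all actives have a fitted effect of over 55% in size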
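A 48-hour cytotoxicity screen used HT-1080-NT cells plated 2 hours before compound delivery. ATP-based CellTiter-Glo luminescence measured viability, normalized to DMSO and no-cell controls.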
IL1B secr inh: inflammasome signaling inhibition, IL-1 beta readout | AID 743279 | THP-1 LPS/ATP IL-1B secretion, AlphaLISA, 16 h; stronger effect = lower value | activity change, % at 57.5 µM | 360,000 compounds, 4.7% hits; in the data active = activity change below about -50%; inconclusive = mostly about -30% to -49%
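THP-1 cells pretreated 1 hr with compounds (up to 57.5 uM final), then stimulated with LPS (250 ng/mL final) plus ATP (1.25 mM final); secreted IL-1B measured by AlphaLISA after 16 hr, decreased signal indicating inhibition.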
HT1080 IDH1KD tx: HT-1080 IDH1 knockdown cell toxicity (counter line); Potency, µM (top dose mostly 46.1 µM), without a hit: top-dose activity, negative = toxicity, usual class: cytotoxic; HT-1080 IDH1 knockdown viability, ATP luminescence, 48 h; 360,000 compounds, 2% hits;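 also: potency is read from the fitted curve at half-maximal effect; 0% = DMSO wells and -100% = cell-free medium wells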
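Assay cells: HT-1080 with IDH1 knockdown, 750 per well, RPMI/5% FBS. Exposure: 48 h at 37 °C following 2 h pre-incubation. Read: CellTiter-Glo luminescence; fitted concentration-response, curve class assigned.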
TDP1 cell CPT: DT40-hTDP1 cell growth loss with CPT | chicken DT40 Tdp1-/-;hTDP1 cells + 20 nM CPT, ATP luminescence, 48 h | Potency, µM (doses to about 46.2 µM), without a hit: top-dose activity change, negative = growth inhibition, hits mostly inhibitors | 420,000 compounds, 12% hits | AID 686979; also: potency is read from the fitted curve at half-maximal effect; nearly all actives have a fitted effect of over 55% in size
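Cell growth measured by CellTiter-Glo luminescence after a minimum 48 h, 37 C compound exposure with 20 nM CPT in Tdp1-knockout DT40 cells stably expressing hTDP1, seeded 400/well; qHTS titration format.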
DT40 TDP1 no CPT: qHTS for Inhibitors of human tyrosyl-DNA phosphodiesterase 1 (TDP1): qHTS in cells in absence of CPT; DT40 Tdp1-/- hTDP1 cells, no CPT, ATP luminescence, 48 h; Potency, µM (doses to about 46.2 µM), for inactives: at the top dose activity change, negative = growth inhibition, actives largely listed as inhibitors; 420,000 compounds, 15% hits; AID 686978, 2013; also: potency is read from the fitted curve at half-maximal effect; nearly all actives have a fitted effect of over 55% in size
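Growth kinetics read by CellTiter-Glo luminescence after ≥48 hr at 37 °C. Cells: DT40 Tdp1-/- stably carrying human TDP1, 400 per well, compound exposure in the absence of CPT (DMSO vehicle).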
An asterisk follows results filed as active; i = inactive; ? = inconclusive; · = no result given; [ ] = dose if it differs, or a comment. Unless noted, calls follow the shape of the dose curve; as a rule, active = well fitted curve in the direction sought with a large enough effect; inconclusive = small, poorly fitted or top-dose-only effect, or another doubt; inactive = no such curve, though single readings can be large; an effect the other way counts as inactive or inconclusive. Unless noted, % is scaled to controls: 0 for no effect and ±100 for the full control effect.

SMILES	ALOX12 inh	HT1080NT lethal	IL1B secr inh	HT1080 IDH1KD tx	TDP1 cell CPT	DT40 TDP1 no CPT
COCC#Cc1ccc2c(c1)O[C@H](CN(C)C(=O)c1ccccc1)[C@@H](C)CN([C@H](C)CO)S2(=O)=O	-56%	·	·	·	·	·
Cc1cccc(OCC(=O)Nc2cccc(-c3nc4ccccc4s3)c2)c1	-4%	·	·	·	?	?
Cc1ccc(NC(=O)c2cccc(NC(=O)N3CCSc4ncccc43)c2)cc1F	?	·	·	·	-19%	-25%
CCc1nc2c(NC(=O)Nc3cccc(C(=O)OC)c3)cccn2n1	71µM*	·	·	·	·	·
CCOC(=O)C[C@H]1c2cc(F)ccc2S(=O)(=O)N1c1cccc(OC)c1	?	-1%	54	-7%	?	?
COc1cc(OC)c(OC)cc1/C=N/NC(=S)NCCN1CCOCC1	-6%	-3%	1	11%	18µM*	16µM*
COc1cc(/C=C/C(=O)N2CCCCC2=O)cc(OC)c1OC	·	·	·	·	3µM*	3.8µM*
CCc1ccc(-c2cc3c(=O)[nH]nc(SCC(=O)NC(C)(C)C)n3n2)cc1	5%	·	·	·	·	·
c1cc2c(cc1CN1CCCCCC1)CNCCO2	86%	·	·	·	·	·
Cc1ccc(NC(=O)CN2CCN(Cc3ccccc3)CC2)cc1	0%	-8%	4	4%	-10%	-4%
CCC(=O)Nc1sc2c(c1C(=O)Nc1cccc(C)c1)CCCC2	0%	·	·	·	·	·
Cc1nn(-c2ccc(C(C)C)cc2)c(C)c1[C@@H]1C=C[C@@H](NC(=O)NC2CCCCC2)C1	-9%[176 µM]	·	·	·	·	·
COc1cccc(NC(=O)c2cnc(SCC(=O)NCc3ccc4c(c3)OCO4)n(C)c2=O)c1	-5%	7%	-11	6%	21µM*	12µM*
CC(O)(c1ccc(F)c(F)c1)c1nc(-c2cccc(C(F)(F)F)c2)cs1 (configuration not stated)	?	?	-16	?	18µM*	?
CCOC(=O)C1(CCOc2ccccc2)CCN(Cc2cccc(OC)c2OC)CC1	12%	?	-88*	?	?	21µM*
O=C(Nc1ccccc1)c1ccc(-c2ccccc2C(F)(F)F)o1	?	-3%	-1	0%	?	21µM*
O=c1ccc(/C=C/c2ccccc2)nn1Cc1ccc(F)cc1	?	-4%	-60*	-27%	5%	-23%
O=c1c2ccccc2[nH]c2ccc(F)cc12	-7%	-4%	-22	-3%	21µM*	9.2µM*
COCc1cc(=O)n2[nH]cc(-c3ccccc3)c2n1	39%	-5%	2	-27%	?	?
COc1cc2c(C#N)c(N3CCCCC3)nc(N)c2c(N)n1	18%	?	?	?	9.2µM*	13µM*
CCOC(=O)C1(CCOc2ccccc2)CCN(Cc2ccc(CO)o2)CC1	8%	-2%	-17	-19%	8.2µM*	2.3µM*
COc1cccc(-n2nnnc2SCC(=O)Nc2ccc(NC(C)=O)cc2)c1	-6%	-17%	6	-5%	?	23µM*
O=C(NCCc1ccccc1)c1ccc(Cl)c(S(=O)(=O)N2CCCC2)c1	·	-2%	12	-1%	?	?
Cc1nn(Cc2ccc(F)cc2)c2sc(C(=O)N3CCN(CC(=O)N4CCCC4)CC3)cc12	39%	·	·	·	·	·
CC1NC(=O)NC1CCCCCC(=O)Nc1ccc(F)cc1 (configuration not stated)	2%	13%	-97*	12%	-20%	-1%
SMILES	ALOX12 inh	HT1080NT lethal	IL1B secr inh	HT1080 IDH1KD tx	TDP1 cell CPT	DT40 TDP1 no CPT
CCOC(=O)C1(CCOc2ccccc2)CCN(CC=C(C)C)CC1	10%	0%	-9	-2%	?	?
CCc1ccc(S(=O)(=O)NCc2csc(C)n2)cc1	0%	8%	28	0%	-25%	?
O=C1c2[nH]nc(-c3ccccc3O)c2C(c2cccc(Cl)c2)N1CC1CCCO1 (configuration not stated)	-19%	-28%	-9	?	?	18µM*
CCOc1cc(/C=C2\SC(=N)N(c3nccs3)C2=O)ccc1OCCN1CCOCC1	-11%	-27%	-19	?	16µM*	21µM*
COc1ccc(-c2ccc(/C=N/N3C(=O)C4C5C=CC(C6CC56)C4C3=O)o2)c([N+](=O)[O-])c1 (configuration not stated)	-20%	-9%	-1	5%	?	23µM*
O=C(O)c1ccc(NC(=O)c2cn(-c3ccccc3)nc2-c2ccc(F)cc2)cc1	-12%	-9%	21	-1%	?	?
CC(C)(C)c1ccc(Cn2nnc3c(=O)[nH]c(C4CCN(C(=O)Cc5cccs5)CC4)nc32)cc1	-10%	?	-29	?	?	21µM*
O=C(NC(c1ccccc1)C1CC1)c1ccoc1 (configuration not stated)	4%	·	·	·	·	·
CN=c1scc(-c2ccco2)n1/N=C/c1ccc(O)c(O)c1	40µM*	-37%	47	-5%	4.6µM*	9.2µM*
COc1ccc(C(=O)/C=C/c2ccc(OC)cc2OC)c(O)c1	13%	-3%	-13	2%	?	?
COCCNC(=O)c1ccc(CSCc2cccc(Cl)c2)o1	0%	-1%	-11	6%	?	?
CCOc1ccc(S(=O)(=O)NNS(=O)(=O)c2ccc(C)cc2C)cc1	?	1%	-4	11%	11%	3%
O=C(c1nc(-c2ccc(Cl)nc2)c2ccccn12)N1CCN(c2ncccn2)CC1	7%[6.33 µM]	·	·	·	·	·

Screens as filed in PubChem.
